Legend:
Assay in all cases: PBM binding z-score (relative to random genomic background probes); higher = stronger binding; sequences stand for … in GC…GCGATTGACAGCGTAGAATGAAGG
[1] = test system: FXR:RXRa (NR concentration 270 nM, RXRa partner concentration 90 nM)
Method in brief: (§1)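 On custom Agilent 4×180K arrays, double-stranded probes with 34-nt variable regions carried direct-repeat seeds, single-nucleotide variants, half-site ablations or random human genomic background. Ligand-free nuclear receptor dimers were applied for 1 h, and binding was read with antibodies against each partner (one per run). Binding z-scores come from regression-normalized fluorescence, with the random background probes as reference.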

[2] = test system: LXRa:RXRa (NR concentration 270 nM, RXRa partner concentration 90 nM)
Method in brief: as §1

[3] = test system: LXRa homodimer (NR concentration 270 nM)
Method in brief: as §1

[4] = test system: LXRb:RXRa (NR concentration 270 nM, RXRa partner concentration 90 nM)
Method in brief: as §1

[5] = test system: LXRb homodimer (NR concentration 270 nM)
Method in brief: as §1

[6] = test system: PPARa:RXRa (NR concentration 270 nM, RXRa partner concentration 90 nM)
Method in brief: as §1

[7] = test system: PPARg:RXRa (NR concentration 180 nM, RXRa partner concentration 90 nM)
Method in brief: as §1

[8] = test system: PPARg:RXRa 270nM:90nM, anti-RXR (NR concentration 270 nM, RXRa partner concentration 90 nM)
Method in brief: as §1

[9] = test system: PPARg:RXRa 30nM:10nM, anti-RXR (NR concentration 30 nM, RXRa partner concentration 10 nM)
Method in brief: as §1

[10] = test system: PPARg:RXRa 90nM:30nM, anti-RXR (NR concentration 90 nM, RXRa partner concentration 30 nM)
Method in brief: as §1

[11] = test system: PPARg:RXRa DBDmut IVT, anti-RXR (DBD mutation: RXRa K156A/R161A, NR concentration 270 nM, RXRa partner concentration 90 nM)
Method in brief: as §1

[12] = test system: PPARg:RXRa IVT, anti-PPARg (NR concentration 270 nM, RXRa partner concentration 90 nM)
Method in brief: as §1

[13] = test system: PPARg DBDmut:RXRa IVT, anti-PPARg (DBD mutation: PPARg1 K132A/R137A, NR concentration 270 nM, RXRa partner concentration 90 nM)
Method in brief: as §1

[14] = test system: PPARg DBDmut IVT, anti-PPARg (DBD mutation: PPARg1 K132A/R137A, NR concentration 270 nM)
Method in brief: as §1

[15] = test system: PPARg homodimer (NR concentration 180 nM)
Method in brief: as §1

[16] = test system: PXR:RXRa (NR concentration 270 nM, RXRa partner concentration 90 nM)
Method in brief: as §1

[17] = test system: PXR homodimer (NR concentration 270 nM)
Method in brief: as §1

[18] = test system: RARa:RXR (NR concentration 270 nM, RXRa partner concentration 90 nM)
Method in brief: as §1

[19] = test system: RARa homodimer (NR concentration 270 nM)
Method in brief: as §1

[20] = test system: RARb:RXRa (NR concentration 270 nM, RXRa partner concentration 90 nM)
Method in brief: as §1

Sequence	PBM binding z-score [1]	PBM binding z-score [2]	PBM binding z-score [3]	PBM binding z-score [4]	PBM binding z-score [5]	PBM binding z-score [6]	PBM binding z-score [7]	PBM binding z-score [8]	PBM binding z-score [9]	PBM binding z-score [10]	PBM binding z-score [11]	PBM binding z-score [12]	PBM binding z-score [13]	PBM binding z-score [14]	PBM binding z-score [15]	PBM binding z-score [16]	PBM binding z-score [17]	PBM binding z-score [18]	PBM binding z-score [19]	PBM binding z-score [20]
GCGAGCAGGCCATTTGGGTCACTCAATGACGGGC	0.039	-0.0343	-0.692	0.145	-1.06	1.37	0.6	0.408	-0.542	0.0983	0.844	2.03	-1.33	-0.968	0.0566	0.738	0.189	0.937	-0.309	1.69
AGAACGACGGCACGCTGAGTTGATAGCAGAGTAG	-0.194	-0.427	-0.906	-0.149	-1.06	-0.667	0.557	-0.503	-0.345	-0.753	-0.407	-0.737	-0.755	-1.05	-0.628	-0.462	0.0818	-0.447	-0.252	-0.524
CTCGAAAGGTCGGTTGAGGTGAGAATACGGATAA	3.46	1.74	-0.255	1.42	0.119	2.77	0.632	1.34	0.543	0.887	-0.0519	0.993	0.334	0.0546	0.742	3.13	0.108	2.11	0.173	2.98
GCATATAGGTAATACAAGGTGAAGGTCCGATTGT	0.87	1.46	0.0259	0.247	-0.268	1.09	1.25	1.12	0.453	0.748	4.57	3.17	0.671	0.932	0.421	0.391	0.248	1.23	0.491	0.573
TGTCAAAGTTTAAAGGTAACGTAAGTATCCACAC	1.49	1.72	0.175	1.29	-0.187	2.79	4.23	4.3	1.98	3.41	-0.319	2.73	0.942	1.54	0.899	1.7	0.39	2.12	0.576	2.46
CCGACAGGGGCATAAGGTTACCATAAGCCAGCCC	0.857	2.05	-0.0589	1.1	-1.11	1.9	1.11	0.825	-0.159	0.389	-0.166	0.15	-1.21	-1.04	0.637	0.688	-0.195	1.93	-0.124	2.11
TCTATTAGATGAAGGGCAACCGACGAGTCCGTTT	0.734	0.81	-0.159	0.733	0.205	0.841	0.575	2.01	3.7	2.93	2.54	0.861	0.95	0.278	0.308	0.796	1.11	0.642	0.636	1.47
CATCGGAGGACAGAAGGTCAGAGCTGTCCGCTTT	1.15	1.44	0.265	0.77	-0.44	1.8	0.369	1.27	-0.542	0.627	-0.292	0.418	-0.481	-1.29	0.568	1.12	-0.438	1.86	-0.23	2.86
ATGTCTAGGTAAAGTTCAGTGAAAGATCGATAGA	1.21	1.74	1.26	1.15	0.816	2.56	3.51	4.55	2.43	4.25	1.29	2.46	1.14	1.13	1.69	2.12	1.98	1.13	1.09	2.84
TTACCAAGGTGAGCTGAGGTCGTTGAACCAACTC	1.78	1.48	-0.292	0.787	-0.885	1.88	0.111	0.783	-0.445	0.391	0.903	1.83	-0.507	-1.13	-0.0477	5.01	0.275	2.19	-0.877	1.79
ATCTCTAGGTAAAAATTCAGTGAATCCCGAGGAT	0.0972	-0.215	-0.0718	-0.277	0.956	0.272	0.62	1.34	0.671	1.1	1.24	1.17	1.27	1.13	0.243	-0.0506	-0.317	-0.0791	0.766	0.165
ATCGAAAGATCGACGAGGTGAGTATACACCGTTT	-0.0851	-0.16	-0.368	-0.346	-0.329	0.0246	0.902	-0.253	0.289	0.00942	-0.646	0.27	0.0625	0.447	-0.719	-0.123	0.0422	0.105	-0.0578	-0.0508
ATCTCTAGGTCAAGATAGTTCAGTGAATGCAAAT	3.96	6.31	4.48	3.62	1.93	4.23	4.92	4.63	2.03	3.66	6.08	6.47	1.92	2.11	2.05	5.27	1.48	3.29	1.32	4.26
AGAATGAGGTAATACGTAGATCAGGGAAGAAAGT	0.302	0.0343	-0.0872	0.215	-0.209	0.49	1.04	0.841	0.517	0.757	3.49	0.83	1.02	0.684	-0.201	0.144	0.294	0.431	0.262	0.0493

From the supplement of paper PMC6555819
